The values below come from PubChem BioAssay (NCATS).

Values without a mark were called inactive. How the calls were made is not given here.
Potency means the concentration at half of the fitted maximal effect.

This experiment has as its system HIV-1 nucleocapsid protein NCp7 (binding to TG oligonucleotide). The experiment in a line: HIV Nucleocapsid (AID 346).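 Further: potency is for inhibitors that block NC binding and lower polarization.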 As to conditions: HIV-1 NC / fluorescein-TGTGTGTG probe, fluorescence polarization. In a few lines:
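Fluorescence polarization readout: labelled TG4xF oligo (10 nM) with 100 nM nucleocapsid protein, high-salt (250mM NaCl) Hepes pH 7.5 buffer containing zinc and fresh reducing agents. Compounds added by pin tool; incubation 1 hr, room temperature.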
Background: Polarisation of emitted light reports the rotation of a fluorescent probe.
As for `Cc1nc2cnc(Nc3ccccc3)nc2n(C)c1=O`, the Potency was above 4 µM.

Take `CN(Cc1ccco1)c1ncncc1-c1cccc(C#N)c1`: the Potency was above 20 µM.

For `COc1ncc2nc(-c3cccs3)c(=O)n(CCc3ccccc3)c2n1`, the Potency is above 20 µM.

For the compound `O=C(c1ccco1)N1CCC[C@@]2(CCN(c3ccccc3)C2)C1`, the Potency is above 20 µM.

As to `COC(=O)N1CCC2(CCCN(C(=O)Nc3cccc(F)c3)C2)CC1`, the Potency is above 20 µM.

For `FC(F)(F)c1ccccc1-c1cc(N2CCNCC2)ncn1`, the Potency is above 20 µM.

In the case of `O=C(c1ccco1)N1CCC2(CC1)CN(c1ccc(-c3ccccc3)cc1)C2`, the Potency is above 20 µM.

For the compound `COc1cccc(Cn2c(=O)c(-c3cc(F)cc(F)c3)nc3cnc(N(C)C)nc32)c1`, the Potency is above 4 µM.

Regarding `Cc1nc2cnc(N3CCNCC3)nc2n(-c2ccccc2)c1=O`, the Potency was above 20 µM.

With `COc1ccc(-c2nc3cnc(Nc4cccc(OC)c4)nc3n(CCC#N)c2=O)cc1`, the Potency was above 20 µM.

As to `Cn1cccc1C(=O)N1CCC2(CC1)CCN(c1cccc(-c3ccccc3)c1)CC2`, the Potency was above 20 µM.

With `CC(=O)N1CCC2(CCCN(Cc3cc(C(F)(F)F)cc(C(F)(F)F)c3)C2)CC1`, the Potency is above 20 µM.

For `O=C(c1ccncc1)N1CCC2(CCCN(c3ccncc3)C2)CC1`, the Potency is above 20 µM.

As for `CN(C)C(=O)c1ccc(-c2cncnc2N(C)Cc2ccco2)cc1`, the Potency was above 20 µM.

As for `Cn1c(=O)c(-c2cc(F)cc(F)c2)nc2cnc(Oc3ccccc3)nc21`, the Potency was above 20 µM.
